High-throughput results (PubChem)
Marburg entry inh: Marburg virus entry inhibition; Marburg virus pseudotyped entry inhibition, cell reporter; hit rate 1.8% among 300,000; Potency, µM (highest dose often 37.8 µM), for the others: at the top dose activity change, negative = inhibition, usual class: inhibitors; calls by dose curve; tested in HEK293 cells; note: potency is the fitted concentration of half-maximal effect; % is set by controls: 0 for no effect and ±100 for the full control effect
Cycloheximide cs: counter-screen hit for Shiga toxin inhibitors, cycloheximide; hit rate 12% among 300,000; max response, %; cell reporter, cycloheximide protein synthesis inhibition counterscreen; in the data active = max response mostly above about 13%, no sharp cut-off; inactive = mostly below about 14%; note: read at 38.3 µM for the half of the compounds with a filed dose; 0% is about no effect
Shiga inhibitor: blocks Shiga toxin action in Vero cells | Vero cells, Shiga toxin protein synthesis inhibition reporter | inhibition, % at 38.7 µM | hit rate 9.2% among 290,000 | AID 2315; in the data active = inhibition mostly above about 28%, no sharp cut-off; inactive = mostly below about 43%; note: 0% is about no effect
Lassa entry inh: inhibitors of Lassa virus binding or cell entry. Lassa virus pseudotype entry inhibition, cell reporter. Potency, µM (highest dose often 37.9 µM), for the others: at the top dose activity change, negative = inhibition, usual class: inhibitors. hit rate 1.2% among 300,000. AID 540256; calls by dose curve; tested in HEK293 cells; note: potency is the fitted concentration of half-maximal effect; % is set by controls: 0 for no effect and ±100 for the full control effect; nearly all actives have a fitted effect of over 50% in size
The depositor's hits bear a star; [ ] = dose if it differs, or a comment. In the library only some 12% were active in any assay of this set; here they are far more common.

What do the screens show for `COc1ccccc1NC(=O)COc1ccccc1C(=O)c1cnn(-c2ccccc2)c1`?
Marburg entry inh: -5.4%; Cycloheximide cs: 46.6*; Shiga inhibitor: 24.5

What do the screens show for `CCC(=O)Nc1ccc(N2CCC(C)CC2)cc1`?
Marburg entry inh: 16.0%; Cycloheximide cs: 33.0*; Shiga inhibitor: 15.4*; Lassa entry inh: 5.3%

Results for CCS(=O)(=O)c1ccc2oc(SCC(=O)N3CCCCC3)nc2c1 ?
Marburg entry inh: -3.8%[46.1 µM]; Cycloheximide cs: 8.3; Shiga inhibitor: 28.8; Lassa entry inh: -13.8%

How did COc1cc(-c2cc(OC)c3c(C)oc(C)c3c(=O)c2)ccc1OC(=O)c1cccc(C)c1 do in these assays?
Marburg entry inh: -0.7%[46.1 µM]; Lassa entry inh: -18.8%[46.1 µM]

How did Cc1cc(C(=O)N/N=C2\CCCC(=O)C2)c(C)n1-c1ccccc1 do in these assays?
Marburg entry inh: inconclusive; Cycloheximide cs: 16.7*; Shiga inhibitor: 30.3*; Lassa entry inh: inconclusive

Results for Cc1csc(-c2coc3cc(O)cc(C)c3c2=O)n1 ?
Marburg entry inh: 0.9%; Cycloheximide cs: 30.5*; Shiga inhibitor: 107.7*; Lassa entry inh: -20.7%

What do the screens show for `NC(=O)c1ccc(NCc2ccco2)c([N+](=O)[O-])c1`?
Marburg entry inh: inconclusive; Cycloheximide cs: 17.0*; Shiga inhibitor: 15.1; Lassa entry inh: 4.3%

What do the screens show for `CC(C)CNS(=O)(=O)c1ccc(C(=O)Nc2ccc3c(c2)OCCO3)cc1`?
Marburg entry inh: 6.1%; Cycloheximide cs: 54.1*; Shiga inhibitor: 96.7*; Lassa entry inh: 13.1%

How did C=CCSc1nc2ccccc2n1C(=O)/C=C/c1ccc(OC)c(OC)c1 do in these assays?
Marburg entry inh: inconclusive; Cycloheximide cs: -0.1; Shiga inhibitor: -9.2; Lassa entry inh: 8.2µM*

What do the screens show for `Cn1c(SCC2CCCCC2)nnc1-c1ccncc1`?
Marburg entry inh: inconclusive; Cycloheximide cs: 16.3*; Shiga inhibitor: 76.1; Lassa entry inh: 15.3%

Results for CCCCc1ccc(-c2nc(NC(=O)C3C4CCC(O4)C3C(=O)O)sc2C)cc1 (stereo not drawn) ?
Marburg entry inh: 1.0%; Cycloheximide cs: 44.1*; Shiga inhibitor: 58.2*

How did Oc1ccc(N=C/C=C/c2ccc(Br)cc2)cc1-c1nc2ccccc2s1 do in these assays?
Marburg entry inh: 2.5%; Cycloheximide cs: 36.2*; Shiga inhibitor: 40.3*; Lassa entry inh: inconclusive

Results for O=C(NCCc1ccccc1)c1c(F)c(F)c(F)c(F)c1F ?
Marburg entry inh: 19.5%; Cycloheximide cs: 11.3; Shiga inhibitor: 32.5*; Lassa entry inh: 2.5%

Results for O=C(O)[C@H](Cc1ccccc1)Nc1ccc([N+](=O)[O-])cn1 ?
Cycloheximide cs: -0.8; Shiga inhibitor: -2.3

How did CCOC(=O)CNC(=O)CSc1nnc(NC(=O)c2ccc3c(c2)OCO3)s1 do in these assays?
Marburg entry inh: inconclusive; Cycloheximide cs: 12.0*; Shiga inhibitor: 21.7*; Lassa entry inh: inconclusive

What do the screens show for `C=CCNc1nc2c3ccccc3n(C(C)=O)c2s1`?
Marburg entry inh: 0.6%[46.1 µM]; Cycloheximide cs: 23.7; Shiga inhibitor: 128.9*; Lassa entry inh: inconclusive

How did CCOC(=O)c1cc(-c2ccc(C)cc2)n(CC(=O)Nc2ccc(OC)c(Cl)c2)c1C do in these assays?
Marburg entry inh: -19.0%[46.1 µM]

How did O=C(NC1CCCCC1)c1ccc(-c2cccc([N+](=O)[O-])c2)o1 do in these assays?
Cycloheximide cs: 55.6*; Shiga inhibitor: 74.1*

How did Cn1nccc1NS(=O)(=O)c1ccc(C(C)(C)C)cc1 do in these assays?
Marburg entry inh: inconclusive; Cycloheximide cs: 3.3; Shiga inhibitor: 16.7; Lassa entry inh: -28.0%[46.1 µM]

What do the screens show for `CCCCC(CC)CNC(=O)CCCn1c(=O)[nH]c2ccsc2c1=O` (stereo not drawn)?
Marburg entry inh: 8.2%[46.1 µM]; Lassa entry inh: inconclusive

What do the screens show for `CC(=O)c1ccc(OCc2cc(C(=O)N3CCN4CCCC4C3)no2)cc1` (stereo not drawn)?
Marburg entry inh: 3.3%; Cycloheximide cs: -1.3; Shiga inhibitor: 0.5; Lassa entry inh: 10.5%

Results for COc1ccc(C(=O)NNC(=O)Nc2ccc(Cl)cc2)cc1 ?
Marburg entry inh: -18.9%[46.1 µM]; Cycloheximide cs: 10.6; Shiga inhibitor: -3.7; Lassa entry inh: -13.2%

How did CC(=O)NCC(=O)OCC(=O)Nc1nc(-c2ccccc2)cs1 do in these assays?
Marburg entry inh: -0.9%; Cycloheximide cs: 16.3*; Shiga inhibitor: 63.4*; Lassa entry inh: inconclusive

What do the screens show for `COc1ccc(OC)c(CNC(=O)c2ccc3nc(C(C)C)oc3c2)c1`?
Lassa entry inh: -19.1%[46.1 µM]

Results for COc1ccc(/C=N/NC(=O)c2cc(C)n(-c3ccccc3)c2C)cc1OC ?
Marburg entry inh: inconclusive; Cycloheximide cs: 25.2*; Shiga inhibitor: 87.0*

How did O=C(CSc1nnc(-c2ccccc2)n1Cc1ccco1)Nc1ccc2c(c1)OCCO2 do in these assays?
Marburg entry inh: 7.5%; Cycloheximide cs: 12.9; Shiga inhibitor: 48.4*; Lassa entry inh: 4.5%

How did C=CCSc1nc(C)cc(C(=O)OCC)c1C#N do in these assays?
Marburg entry inh: 7.9%; Cycloheximide cs: -2.5; Shiga inhibitor: 9.5; Lassa entry inh: inconclusive

Results for Nc1cc2nc3ccccc3oc-2cc1=O ?
Cycloheximide cs: 28.1*; Shiga inhibitor: 41.6*

Results for COC(=O)C1=C(C(=O)OC)[C@@H]2N(C)c3ccccc3[C@@]23CCC(=O)N(Cc2ccc(OC)cc2)C3=N1 ?
Marburg entry inh: -9.4%[14.2 µM]

How did CC(C)(C)c1cc[n+](CC(=O)Nc2cc(C(F)(F)F)ccc2N2CCOCC2)cc1 do in these assays?
Marburg entry inh: 2.8%[46.1 µM]; Cycloheximide cs: -1.8; Shiga inhibitor: 21.0; Lassa entry inh: 2.0%

How did CCC1CCCCN1C(=O)/C=C/c1ccc2c(c1)OCO2 (stereo not drawn) do in these assays?
Cycloheximide cs: 9.8*; Shiga inhibitor: 37.5

What do the screens show for `N#C/C(=C(/O)CCl)c1nc(-c2ccccc2)cs1`?
Marburg entry inh: -4.6%[46.1 µM]; Cycloheximide cs: 21.3*; Shiga inhibitor: 52.4*; Lassa entry inh: 3.0%

What do the screens show for `CCOC(=O)c1ccc(Nc2ncnc3nc[nH]c23)cc1`?
Marburg entry inh: inconclusive; Cycloheximide cs: 22.4*; Shiga inhibitor: 43.9*; Lassa entry inh: -20.1%

Results for CC(NC(=O)CNC(=O)c1ccco1)c1ccccc1 (stereo not drawn) ?
Marburg entry inh: 4.9%[46.1 µM]; Cycloheximide cs: -5.0; Shiga inhibitor: -13.3; Lassa entry inh: 0.9%

What do the screens show for `[O-]/C(=C(\C(=S)Nc1cccc2ccccc12)[n+]1ccccc1)c1ccc2c(c1)OCCO2`?
Marburg entry inh: inconclusive; Cycloheximide cs: 22.2*; Shiga inhibitor: 38.7; Lassa entry inh: -3.8%

How did Cc1ccc(-c2nc3ncccc3o2)cc1NC(=O)c1cc2ccccc2o1 do in these assays?
Marburg entry inh: -15.1%; Cycloheximide cs: -1.3; Shiga inhibitor: -15.0; Lassa entry inh: 1.8%

What do the screens show for `Cc1[nH]c2ccccc2c1C(=O)COC(=O)C1CC(O)CN1S(=O)(=O)c1ccc(Cl)cc1` (stereo not drawn)?
Marburg entry inh: -4.3%[46.1 µM]; Lassa entry inh: -3.6%

What do the screens show for `COc1ccc(C2CC(=O)Oc3c(C(CCN4CCCC(C)C4)c4cc(OC)c(OC)c(OC)c4)c(OC)cc(OC)c32)cc1` (stereo not drawn)?
Cycloheximide cs: -5.6; Shiga inhibitor: -7.2

Results for COc1ccc(C(=O)CSc2n[nH]c(=O)n2Cc2ccco2)cc1 ?
Marburg entry inh: 7.6%[46.1 µM]; Cycloheximide cs: 32.4*; Shiga inhibitor: 43.7*; Lassa entry inh: -8.4%[46.1 µM]
